Source: PubChem (several laboratories)
PGE2 EP2 inh – blocks the human prostaglandin E2 receptor EP2; P43116; inhibition, % at 25 µM; 260,000 compounds, 0.52% hits; C6 glioma cells expressing human EP2, cAMP TR-FRET; cells stimulated with saturating PGE2;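 active = percent inhibition above 40 after rounding to a whole number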;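 note: rat C6 glioma host cells with rolipram phosphodiesterase inhibitor present; the protocol text gives 20 µM as final concentration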
Target sequence (P43116 whole entry, looked up): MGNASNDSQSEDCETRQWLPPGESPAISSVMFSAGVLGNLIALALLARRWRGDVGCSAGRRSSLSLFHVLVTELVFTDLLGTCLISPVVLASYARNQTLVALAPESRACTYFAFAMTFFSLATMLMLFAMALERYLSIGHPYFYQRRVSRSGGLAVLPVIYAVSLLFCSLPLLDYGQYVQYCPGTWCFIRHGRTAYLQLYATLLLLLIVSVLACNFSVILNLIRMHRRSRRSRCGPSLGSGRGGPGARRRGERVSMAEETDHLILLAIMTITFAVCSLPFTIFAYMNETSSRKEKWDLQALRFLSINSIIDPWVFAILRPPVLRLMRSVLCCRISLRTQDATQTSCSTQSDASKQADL
EP2 modulator – modulators of human EP2 prostaglandin E2 receptor. induction, % at 25 µM. AID 940. P43116. 260,000 compounds, 0.83% hits. EP2-expressing cells, cAMP HTRF FRET, PGE2 co-stimulation;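 active = compounds whose cAMP rise, as percent of the full-agonist control response, exceeds 60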;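 note: rat C6 glioma line stably carrying human EP2 under a CMV promoter; the protocol text gives 20 µM as final concentration; 100% = response of wells given 1 µM PGE2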
Calpain2 inh – inhibitors of pig calpain II. purified calpain II, fluorogenic peptide substrate, 30 min. inhibition, % at 16 µM. 220,000 compounds, 0.37% hits. AID 1236;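 active = inhibition above about 50%, limit read from the data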
Furin inhibitor – human furin inhibition; P09958; purified furin, fluorogenic substrate cleavage; inhibition, % at 20 µM or 30 µM; 220,000 compounds, 0.061% hits; AID 463115; in the data active = inhibition above about 25%
HMGR II inh – blocks class II HMG-CoA reductase of Enterococcus faecalis. purified E. faecalis HMGR, NADPH absorbance 340 nm kinetic. inhibition, % at 10 µM. 190,000 compounds, 0.41% hits. AID 1066;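 active = inhibition above a set limit, the median over all tested compounds plus 3 SD, cut at about 9.5% in these data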;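 note: enzyme runs in reverse so mevalonate oxidation gives rising NADPH absorbance; 0% = complete reaction with DMSO and 100% = background rate lacking mevalonate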
EP2 confirm – human EP2 receptor cAMP induction, negative in counter-screens; shares compounds with EP2 modulator; C6 glioma EP2 cells, cAMP HTRF induction; plus low (about EC15) PGE2 agonist; calls only at 20 µM (by protocol); 1,300 compounds, 47% hits; AID 1080;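 active = cAMP induction above 50% in the main assay while under 30% in all four parallel counter assays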;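 note: rat C6 glioma cells stably expressing human EP2 receptor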
Starred values were filed as active, the others as inactive; i = inactive; . = no result given; + = active, no number. Only some compounds are listed: those with a hit (about 1.9% of all), similar ones and a draw of the others.

SMILES	PGE2 EP2 inh	EP2 modulator	Calpain2 inh	Furin inhibitor	HMGR II inh	EP2 confirm
CCN(CC)CCNC(=O)c1[nH]c2ccc(OCc3ccccc3)cc2c1C	9	-96	-252	-13	-1	.
C=CCn1nc(-c2ccccc2)c(N2CCCCC2)cc1=O	1	-11	8	-13	-7	.
CCN(C(=O)CN1CCN(c2ccccc2)CC1)c1c(N)n(Cc2ccccc2)c(=O)[nH]c1=O	13	-40	-13	-27	-4	.
CN(/N=C\c1ccc(O)c(O)c1)c1nc(-c2ccccc2)cc(-c2ccccc2)n1	9	67*	-67	-18	-1	i
Cc1cc(C)c(S(=O)(=O)O)c(C)n1	12	77*	-10	-28	2	i
Clc1nssc1=Nc1ccc(Br)cc1	10	-90	-22	-34	5	.
CC(=C\c1ccccc1)/C=C1/SC(=S)N(C(C(=O)O)C(C)C)C1=O (stereo not drawn)	6	54	3	-12	1	+
Cc1onc(-c2ccccc2)c1C(=O)N(Cc1ccco1)Cc1cccs1	9	98*	32	11	-4	+
CN(C)C(=O)CSc1nnc2n1C(C)(C)Cc1ccccc1-2	8	10	.	.	.	.
CCSc1ncnc2sc3c(c12)CCC3	12	73*	-50	-25	-4	+
COc1ccc(CN(Cc2cnn(C)c2)CC2CCCO2)c(OC)c1 (stereo not drawn)	9	-6	.	.	.	.
COc1ccc(C2=NN(CC(=O)NCc3ccco3)C(=O)c3cc4ccccc4n3C2)cc1	.	-23	.	.	.	.
COc1ccc(N=C2S/C(=C\c3ccc(OCC(=O)O)cc3)C(=O)N2CCc2c[nH]c3ccccc23)cc1	-1	22	82*	-7	10*	.
O=C(CSc1nnc(COc2ccccc2)n1-c1ccccc1)c1ccccc1	10	50	28	-7	-1	i
COC(=O)/C(=C/c1c[nH]c2ccccc12)[N+](=O)[O-]	141*	-48	15	-14	-5	.
CCc1ccc2[nH]c(=O)c(CN(Cc3cccs3)C(=O)Nc3ccccc3OC)cc2c1	8	-3	.	.	.	.
c1ccn(-c2ncnc3sc4c(c23)CCCC4)c1	10	65*	12	-2	1	+
Brc1ccccc1Cn1c(-c2cscn2)nc2ccccc21	4	80*	20	-15	-1	+
CNc1oc(-c2ccc(Cl)cc2)nc1P(=O)(c1ccccc1)c1ccccc1	5	68*	4	-5	-3	+
Cc1ccc(-c2nc(P(=O)(c3ccccc3)c3ccccc3)c(N3CCOCC3)o2)cc1	10	65*	-15	-3	-1	i
Cc1noc(C)c1CSc1ncnc2sc(C)c(C)c12	6	63*	-10	-21	1	+
C=CCSc1nc2ccccc2n1S(=O)(=O)c1ccc(C)cc1	11	67*	21	-1	-3	+
CCCN1CCC(CNC(=O)c2cnn(-c3ccc(F)cc3)c2)CC1	4	-19	.	.	.	.
Cc1ccc(C(=O)c2cnc3ccccc3c2-c2ccccc2)cc1	4	92*	8	-4	-4	+
CCOC(=O)c1c(-c2cccs2)csc1NC(=O)CN1CCOCC1	11	69*	-37	-13	-1	i
SMILES	PGE2 EP2 inh	EP2 modulator	Calpain2 inh	Furin inhibitor	HMGR II inh	EP2 confirm
CCOC(=O)c1c(NC(=O)C2C3C=CC(C3)C2C(=O)O)sc2c1CC(C)CC2 (stereo not drawn)	13	13	27	-5	-6	.
COc1ccc2cc1Oc1ccc(cc1)C[C@H]1c3c(cc4c(c3Oc3cc5c(cc3OC)CCN(C)[C@@H]5C2)OCO4)CCN1C	3	-20	-20	-24	.	.
COCCNC(=S)N(Cc1cccnc1)Cc1cc2cc3c(cc2[nH]c1=O)OCO3	9	3	.	.	.	.
O=C(COc1ccc2nsnc2c1)Nc1cccc(-c2csnn2)c1	36	-67	.	.	.	.
O=C(/C(=C/O)N=Nc1ccccc1)c1cccs1	4	81*	-33	-7	7	+
Cc1ccc2nc(N3C(=O)C(O)=C(C(=O)c4ccco4)C3c3ccco3)sc2c1 (stereo not drawn)	35	12	.	.	.	.
CN1C=CC=C/C1=C1/SC(=S)N(Cc2ccccc2)C1=O	7	-27	6	8	0	.
CCC(=O)Nc1ccc(NC(=O)c2ccc(OC)cc2)nc1	16	-30	.	.	.	.
CC(=O)O[C@@H]1c2c(ccc3ccc(=O)oc23)OC(C)(C)[C@@H]1OC(=O)CC(C)C	10	64*	.	.	.	+
CN1CCN(c2ccccc2NC(=O)c2ccc(N3CCCCC3)c([N+](=O)[O-])c2)CC1	8	-8	-5	-10	-3	.
COc1ccc(C2(C(=O)NC3(c4ccc5c(c4)OCO5)CCCC3)CC2)cc1	.	48	.	.	.	.
O=C(CSc1nc2ccc(NC(=O)CSc3nnnn3Cc3ccccc3)cc2s1)Nc1ccccc1	13	4	-46	-21	-7	.
CCc1nc(N2CCCCC2)c2oc3ccccc3c2n1	8	76*	-5	-2	2	i
COc1cccc(NC(=S)/C(=C(\[O-])c2ccc(OC(F)F)cc2)[n+]2ccccc2)c1	9	7	3	-17	11*	.
Cc1noc(C)c1CCC(=O)N1CCC[C@H](C(=O)c2ccc(F)cc2)C1	9	-24	.	.	.	.
Cc1cc(N2CCCCC2)nc(-c2ccccc2)n1	21	34	.	.	.	.
Cc1ccc(C(=O)O)cc1NC(=S)NC(=O)C(c1ccccc1)c1ccccc1	20	48	-37	-15	-1	.
COc1ccccc1C1c2[nH]c3ccccc3c2CCN1Cc1cnc(C)s1 (stereo not drawn)	8	80*	-34	-8	-3	+
CCN1CCCC1CN(Cc1ccc(N2CCCC2=O)cc1)Cc1ccccn1 (stereo not drawn)	7	4	.	.	.	.
COc1ccc(-c2csc(NC(=O)c3ncoc3-c3cccs3)n2)cc1OC	.	-33	.	.	.	.
CCOc1ccccc1-c1nc2c(C(C)(C)C)nn(C)c2c(=O)[nH]1	15	84*	-91	-22	-6	+
CCOc1ccc(N(C)c2ccc(/C=C/c3sc4ccccc4[n+]3C)cc2)cc1	14	-67	.	.	.	.
CCSc1nnc(-c2ccc(Cl)cc2)c2ccccc12	3	66*	-3	-26	1	i
C=CCn1c(SCc2c(C)noc2C)nc2sc(C)c(C)c2c1=O	8	62*	5	-20	-2	+
CCCCC(=O)C1CCN(Cc2ccccc2)CC1	8	106*	1	-6	-1	i
CCCC(c1nnnn1Cc1ccccc1)N(Cc1cc2cc(C)ccc2[nH]c1=O)C1CCCC1 (stereo not drawn)	13	24	.	.	.	.
